Test systems include NCI-H23 lung; NCI-H226 lung; NCI-H322M lung; HOP-62 NSCLC; NCI-H460 lung; HOP-92 NSCLC; NCI-H522 lung; A549/ATCC NSCLC; 786-0 renal; COLO 205 colon; DU-145 prostate; K-562 leukemia; MALME-3M melanoma; MDA-MB-231 breast; RXF 393 renal; SF-268 CNS; SF-295 CNS; SF-539 CNS; UACC-257 melanoma; M14 melanoma.
Holding throughout (assay): NCI-60 one-dose screen, 48 h (100 = growth as untreated, 0 = no growth, -100 = all killed)
Conditions in all cases: 10 µM unless noted

The panel holds about 83,000 compounds, 20% with a hit somewhere; the sample as a whole holds those more often.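 In brief: 96-well plates, 48 h treatment, single concentration, percent growth endpoint.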 A number with no mark means an inactive call. The source made the active and inactive calls. Rule for the calls: active = growth percent below 10; inactive = the rest.

`O=C(O)CCCCCNC(=O)OCc1ccccc1`: the growth is 102% in the assay with NCI-H23 lung; 105% in the assay with NCI-H226 lung; 95.1% in the assay on NCI-H322M lung; 101% in the assay on HOP-62 NSCLC; 101% with NCI-H460 lung; 92.3% in the assay with HOP-92 NSCLC. In addition, the growth was 107% in the assay on NCI-H522 lung; 100% in the assay on A549/ATCC NSCLC; 102% in the assay on 786-0 renal; 99% in the assay with COLO 205 colon; 98% in the assay with DU-145 prostate; 124% with K-562 leukemia. Moreover, the growth is 97.2% with MALME-3M melanoma; 102% with MDA-MB-231 breast; 119% with RXF 393 renal; 100% in the assay with SF-268 CNS; 99.8% in the assay with SF-295 CNS; 97.5% with SF-539 CNS. In addition, the growth with UACC-257 melanoma is 112%; in the assay on M14 melanoma, 92.7%.

In the case of `C=C(C)[C@@H]1CC[C@]2(CO)CC[C@]3(C)[C@H](CC[C@@H]4[C@@]5(C)CC[C@H](O)C(C)(C)[C@@H]5CC[C@]43C)[C@@H]12`, the growth with NCI-H23 lung is 25.9%; with NCI-H226 lung it was 37.5%; with NCI-H322M lung, 68.9%; in the assay on HOP-62 NSCLC, 43.2%; in the assay with NCI-H460 lung it was 31.4%; with HOP-92 NSCLC, 36.4%. Further, the growth in the assay with NCI-H522 lung is 40.2%; in the assay with A549/ATCC NSCLC, -3.89% (active); with 786-0 renal, -7.62% (active); in the assay on COLO 205 colon it was 52.5%; in the assay on DU-145 prostate, 28.2%; in the assay with K-562 leukemia, 24.3%. Besides, the growth in the assay on MALME-3M melanoma was 63%; in the assay with MDA-MB-231 breast it was 4.46% (active); in the assay with RXF 393 renal, -50.7% (active); with SF-268 CNS, 54.6%; in the assay on SF-295 CNS, 71.4%; in the assay with SF-539 CNS, -33% (active). The growth in the assay with UACC-257 melanoma was 6.89% (active); with M14 melanoma, 49.3%.

For `O=C(OCC1CCCO1)c1ccc([N+](=O)[O-])cc1` (stereo not given), the growth in the assay on NCI-H23 lung was 105%; in the assay on NCI-H226 lung it was 92.5%; in the assay on NCI-H322M lung it was 100%; in the assay with HOP-62 NSCLC, 92.6%; in the assay on NCI-H460 lung, 95.5%; with HOP-92 NSCLC, 91.8%. Further, the growth in the assay with NCI-H522 lung was 94.2%; in the assay with A549/ATCC NSCLC it was 90.9%; in the assay on 786-0 renal it was 91%; in the assay with COLO 205 colon, 103%; in the assay on DU-145 prostate, 113%; in the assay on K-562 leukemia, 111%. The growth in the assay on MALME-3M melanoma is 106%; in the assay on MDA-MB-231 breast it was 106%; in the assay on RXF 393 renal, 102%; with SF-268 CNS, 106%; with SF-295 CNS it was 102%; in the assay on SF-539 CNS, 102%. Besides, the results for the growth in the assay on UACC-257 melanoma and in the assay on M14 melanoma were 85.5% and 101%, respectively.

Take `O=C(CCCl)OCCOc1ccccc1`: the growth is 96.2% in the assay on NCI-H23 lung; 104% in the assay with NCI-H226 lung; 97% in the assay on NCI-H322M lung; 105% in the assay on HOP-62 NSCLC; 104% in the assay on NCI-H460 lung; 86.7% in the assay on HOP-92 NSCLC. Besides, the growth in the assay on NCI-H522 lung is 98.2%; in the assay with A549/ATCC NSCLC, 102%; with 786-0 renal it was 99.4%; in the assay on COLO 205 colon, 103%; in the assay with DU-145 prostate, 101%; with K-562 leukemia it was 93.2%. The growth was 97.7% in the assay on MALME-3M melanoma; 111% with MDA-MB-231 breast; 112% with RXF 393 renal; 94.6% with SF-268 CNS; 105% in the assay on SF-295 CNS; 95.8% in the assay with SF-539 CNS. Moreover, the growth in the assay on UACC-257 melanoma is 110%; with M14 melanoma, 102%.

As for `O=C(O)c1ccccc1Cc1ccc2c(c1)CCCC2`, the growth with NCI-H23 lung is 100%; with NCI-H226 lung it was 92.5%; in the assay on NCI-H322M lung, 99.2%; in the assay on HOP-62 NSCLC, 111%; in the assay on NCI-H460 lung, 106%; in the assay on HOP-92 NSCLC it was 107%. Besides, the growth with NCI-H522 lung is 98.3%; in the assay with A549/ATCC NSCLC, 94.9%; with 786-0 renal, 107%; with COLO 205 colon, 112%; with DU-145 prostate it was 118%; in the assay with K-562 leukemia, 106%. In addition, the growth was 108% in the assay with MALME-3M melanoma; 95% in the assay on MDA-MB-231 breast; 105% with RXF 393 renal; 99.5% in the assay with SF-268 CNS; 116% with SF-295 CNS; 110% in the assay with SF-539 CNS. The growth in the assay on UACC-257 melanoma is 100%; with M14 melanoma, 110%.

`O=S1(=O)c2ccccc2Oc2ccccc21`: the growth in the assay on NCI-H23 lung was 104%; in the assay with NCI-H226 lung it was 100%; with NCI-H322M lung it was 101%; in the assay with HOP-62 NSCLC it was 93.4%; in the assay with NCI-H460 lung, 99%; in the assay on HOP-92 NSCLC it was 90.4%. The growth with NCI-H522 lung was 78.2%; in the assay with A549/ATCC NSCLC, 95.4%; in the assay with 786-0 renal, 99.9%; in the assay on COLO 205 colon, 109%; with DU-145 prostate it was 107%; in the assay on K-562 leukemia, 114%. Further, the growth with MALME-3M melanoma is 110%; in the assay with MDA-MB-231 breast it was 110%; with RXF 393 renal it was 90.7%; with SF-268 CNS it was 107%; in the assay on SF-295 CNS, 91.8%; in the assay with SF-539 CNS it was 96.1%. In addition, the figures for the growth in the assay with UACC-257 melanoma and with M14 melanoma were 103% and 101%, respectively.

For the compound `Oc1ccc2ccccc2c1CN1CCOCC1`, the growth is 104% in the assay with NCI-H23 lung; 105% in the assay on NCI-H226 lung; 112% in the assay on NCI-H322M lung; 122% in the assay on HOP-62 NSCLC; 115% in the assay with NCI-H460 lung; 102% in the assay with HOP-92 NSCLC. Also, the growth in the assay with NCI-H522 lung was 110%; in the assay with A549/ATCC NSCLC it was 99.7%; in the assay on 786-0 renal it was 109%; in the assay with COLO 205 colon, 106%; with DU-145 prostate, 124%; in the assay on K-562 leukemia, 118%. The growth in the assay with MALME-3M melanoma is 121%; in the assay with MDA-MB-231 breast it was 109%; in the assay with RXF 393 renal, 128%; in the assay on SF-268 CNS it was 102%; in the assay on SF-295 CNS, 110%; with SF-539 CNS, 81.4%. For the same compound, the growth with UACC-257 melanoma was 120%; in the assay on M14 melanoma, 98%.

For the compound `CCC1CCC(C)NC1` (stereo not given), the growth is 91.3% in the assay on NCI-H23 lung; 93.4% with NCI-H226 lung; 108% with NCI-H322M lung; 101% in the assay with HOP-62 NSCLC; 99.7% in the assay on NCI-H460 lung; 87.3% with HOP-92 NSCLC. Moreover, the growth in the assay on NCI-H522 lung is 99.2%; in the assay on A549/ATCC NSCLC, 105%; in the assay on 786-0 renal, 102%; with COLO 205 colon, 103%; in the assay on DU-145 prostate it was 107%; in the assay on K-562 leukemia it was 102%. Besides, the growth in the assay with MALME-3M melanoma was 102%; with MDA-MB-231 breast it was 120%; with RXF 393 renal, 107%; with SF-268 CNS, 102%; in the assay on SF-295 CNS, 92.1%; in the assay with SF-539 CNS it was 99.7%. Besides, the growth was 96% in the assay on UACC-257 melanoma and 95.2% with M14 melanoma.

Source of the values: PubChem BioAssay (NCI).
